From the supplement of paper PMC12669032
Unmarked numbers belong to inactive results.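 Rule for the calls: active = AUC reduced over 20% with Padj below 0.05 in at least 2 of 3 replicates; inactive = otherwise.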

Tests used:
Experiment in all cases: growth AUC relative to DMSO control (median of replicates) (fraction); higher = more growth (less inhibition), active = hit call of the paper
Conditions in all cases: 20 µM; 24 h
Akkermansia muciniphila = tested on: Akkermansia muciniphila
Method in brief: (§1)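 Gut bacterial monocultures in mGAM were treated with 20 µM compound (1% DMSO) and grown anaerobically at 37 °C in round-bottom 96-well plates from OD600 0.05. OD600 was read hourly for 24 h, with the minimum OD set to 0. Area under the growth curve was normalised to the plate median of solvent-only wells, or to row and column medians on the industrial chemical plate. Each value is the median of three biological replicates, each grown on a separate day.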

Bacteroides caccae = tested on: Bacteroides caccae
Method in brief: as §1

Bacteroides clarus = tested on: Bacteroides clarus
Method in brief: as §1

Bacteroides dorei = tested on: Bacteroides dorei
Method in brief: as §1

Bacteroides stercoris = tested on: Bacteroides stercoris
Method in brief: as §1

[1] = tested on: Bacteroides thetaiotaomicron
Method in brief: as §1

Bacteroides uniformis = tested on: Bacteroides uniformis
Method in brief: as §1

[2] = tested on: Bifidobacterium longum subsp. longum
Method in brief: as §1

Clostridium difficile = tested on: Clostridium difficile
Method in brief: as §1

Collinsella aerofaciens = tested on: Collinsella aerofaciens
Method in brief: as §1

Row | SMILES | growth AUC (Akkermansia muciniphila) | growth AUC (Bacteroides caccae) | growth AUC (Bacteroides clarus) | growth AUC (Bacteroides dorei) | growth AUC (Bacteroides stercoris) | growth AUC [1] | growth AUC (Bacteroides uniformis) | growth AUC [2] | growth AUC (Clostridium difficile) | growth AUC (Collinsella aerofaciens)
1 | CCS(=O)(=O)c1nc2ccccn2c1S(=O)(=O)NC(=O)Nc1nc(OC)cc(OC)n1 | 1.1 | 1.02 | 1.02 | 0.993 | 1 | 0.995 | 0.989 | 0.928 | 1.01 | 0.983
2 | CC(C)(C)C(O)(CCc1ccc(Cl)cc1)Cn1cncn1 (stereo not given) | 0.856 | 0.965 | 1.01 | 1.03 | 1.1 | 0.98 | 0.959 | 0.956 | 1.06 | 1.06
3 | COP(=S)(OC)Oc1ccc(S(N)(=O)=O)cc1 | 1.02 | 1.03 | 0.995 | 1 | 0.984 | 0.984 | 1.02 | 0.969 | 0.992 | 0.984
4 | CC1(C)CCC(Cc2ccc(Cl)cc2)C1(O)Cn1cncn1 (stereo not given) | 1.01 | 0.874 | 0.925 | 0.98 | 1.35 | 0.93 | 0.937 | 1.03 | 0.973 | 0.95
5 | CN(C)C(CSS(=O)(=O)c1ccccc1)CSS(=O)(=O)c1ccccc1 | 1.14 | 0.966 | 0.999 | 1.01 | 1.01 | 1.06 | 1.06 | 1.02 | 0.901 | 0.938
6 | CNC(=O)ON=C(CSC)C(C)(C)C | 0.989 | 1.01 | 0.992 | 0.929 | 1 | 0.986 | 1.04 | 0.999 | 1 | 0.983
7 | COP(=S)(OC)Oc1cc(Cl)c(Cl)cc1Cl | 1.09 | 0.936 | 1.02 | 0.947 | 1.17 | 1.03 | 0.939 | 0.947 | 1.02 | 1.04
8 | CNC(=O)c1cc(Cl)cc(C)c1NC(=O)c1cc(Br)nn1-c1ncccc1Cl | 0.893 | 1 | 0.952 | 0.999 | 0.946 | 0.967 | 0.976 | 0.969 | 0.964 | 1.02
9 | COCC(=O)N(c1c(C)cccc1C)[C@@H](C)C(=O)OC | 1.19 | 0.953 | 0.968 | 0.922 | 1 | 1.04 | 0.981 | 1.04 | 1.04 | 0.973
10 | CC1(C)CC/C(=C\c2ccc(Cl)cc2)C1(O)Cn1cncn1 (stereo not given) | 0.95 | 0.976 | 0.983 | 0.965 | 0.792 | 0.971 | 0.995 | 1.08 | 0.984 | 0.987
11 | CNC(=O)CSP(=O)(OC)OC | 1.07 | 1.03 | 1.02 | 1.03 | 1.04 | 0.997 | 1.01 | 1.06 | 1.03 | 1.03
12 | O=C(O)CCCOc1ccc(Cl)cc1Cl | 0.929 | 1.04 | 0.978 | 1.02 | 0.922 | 1.02 | 1.07 | 1.06 | 1.01 | 0.984
13 | CCC(C)(C)C(=O)OC1=C(c2ccc(Cl)cc2Cl)C(=O)OC12CCCCC2 | 1.03 | 1 | 0.975 | 0.976 | 0.978 | 0.946 | 0.911 | 0.99 | 0.973 | 0.987
14 | CCCN(CCC)c1c([N+](=O)[O-])cc(C(F)(F)F)cc1[N+](=O)[O-] | 1.02 | 1.02 | 1.04 | 1.03 | 1.05 | 0.976 | 1.01 | 1.1 | 1 | 1.01
15 | CC1(C)C(C=C(Cl)Cl)[C@@H]1C(=O)O[C@@H](C#N)c1ccc(F)c(Oc2ccccc2)c1 (stereo not given in full) | 0.998 | 0.986 | 1.01 | 1.01 | 0.992 | 1 | 0.976 | 0.983 | 0.996 | 0.96
16 | CCc1cnc(C2=NC(C)(C(C)C)C(=O)N2)c(C(=O)O)c1 (stereo not given) | 0.891 | 1.01 | 0.971 | 0.951 | 0.985 | 0.981 | 1.01 | 0.937 | 0.993 | 0.983
17 | CC1(C)OC(c2ccco2)CN1C(=O)C(Cl)Cl (stereo not given) | 0.918 | 1 | 0.942 | 1 | 1.03 | 0.992 | 1.02 | 1.03 | 0.956 | 1.02
18 | CC(Oc1ccc(Oc2ncc(C(F)(F)F)cc2Cl)cc1)C(=O)O (stereo not given) | 1.02 | 0.974 | 0.957 | 0.954 | 0.979 | 0.975 | 0.943 | 0.93 | 1.01 | 0.967
19 | O=S(=O)(Oc1ccc(Cl)cc1)c1ccc(Cl)cc1 | 1.09 | 0.97 | 0.998 | 0.812 | 0.973 | 0.972 | 0.995 | 1.02 | 1.01 | 0.961
20 | CC1CNC(=S)N1 (stereo not given) | 1 | 1.03 | 1.03 | 1.04 | 1.09 | 1 | 1 | 1.01 | 1.06 | 1.04
21 | CC(C)=CC1C(C(=O)OC(C#N)c2cccc(Oc3ccccc3)c2)C1(C)C (mixture of isomers) | 0.826 | 0.964 | 0.994 | 0.989 | 1.11 | 1.01 | 1.06 | 0.914 | 1 | 0.935
22 | c1cc2c3c(cccc3c1)CC2 | 0.966 | 1 | 1 | 1.01 | 0.991 | 0.999 | 0.994 | 0.961 | 0.993 | 0.995
23 | O=C(NC(=O)c1c(F)cccc1F)Nc1ccc(CO/N=C(\c2ccc(Cl)cc2)C2CC2)cc1 | 1.02 | 0.994 | 0.955 | 1.01 | 0.981 | 0.996 | 0.983 | 0.959 | 0.983 | 0.963
24 | CCOC(=O)CCN(SN(C)C(=O)Oc1cccc2c1OC(C)(C)C2)C(C)C | 1.1 | 1.04 | 0.985 | 1 | 0.982 | 1.02 | 1.05 | 1.01 | 0.999 | 0.978
25 | CN(C(=O)COc1nc2ccccc2s1)c1ccccc1 | 1.06 | 0.925 | 1.03 | 0.956 | 1.26 | 0.96 | 0.934 | 1.12 | 0.982 | 1.01
26 | CCCOCCN(C(=O)CCl)c1c(CC)cccc1CC | 1.11 | 0.979 | 0.981 | 0.976 | 0.919 | 0.95 | 0.895 | 1.05 | 0.971 | 0.972
27 | CC(=O)O.NC(N)=NCCCCCCCCNCCCCCCCCN=C(N)N | 0.836 | 0.279 (active) | 0.442 (active) | 0.638 (active) | 0.186 (active) | 0.0333 (active) | 0.115 (active) | 0.136 (active) | 0.984 | 0.618 (active)
28 | O=C(O)COc1nc(Cl)c(Cl)cc1Cl | 1.13 | 0.874 | 0.989 | 0.94 | 1.19 | 1 | 0.993 | 1.04 | 0.963 | 0.99
29 | Cn1cc(-c2ccccc2)c(=O)c(-c2cccc(C(F)(F)F)c2)c1 | 0.9 | 0.923 | 0.999 | 1.01 | 1.06 | 0.967 | 0.977 | 1.04 | 0.994 | 0.939
